Measurements from PubChem BioAssay (NCI).
The panel holds about 83,000 compounds, 20% with a hit somewhere; the sample as a whole holds those more often.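 Growth was measured after 48 h exposure to one concentration of compound in 96-well plates. Values under 10 count as active.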 A number with no mark means an inactive call. Calls of active or inactive are those of the source.

Tests used:
Experiment in all cases: NCI-60 one-dose screen, 48 h (100 = growth as untreated, 0 = no growth, -100 = all killed)
Settings in all cases: 10 µM unless noted
HCT-15 colon = test system: HCT-15 colon
HT29 colon = test system: HT29 colon
SNB-75 CNS = test system: SNB-75 CNS
SNB-19 CNS = test system: SNB-19 CNS
U251 CNS = test system: U251 CNS
PC-3 prostate = test system: PC-3 prostate
SK-MEL-5 melanoma = test system: SK-MEL-5 melanoma
UACC-62 melanoma = test system: UACC-62 melanoma
LOX IMVI melanoma = test system: LOX IMVI melanoma
SK-MEL-28 melanoma = test system: SK-MEL-28 melanoma

| Structure (SMILES) | growth (HCT-15 colon) | growth (HT29 colon) | growth (SNB-75 CNS) | growth (SNB-19 CNS) | growth (U251 CNS) | growth (PC-3 prostate) | growth (SK-MEL-5 melanoma) | growth (UACC-62 melanoma) | growth (LOX IMVI melanoma) | growth (SK-MEL-28 melanoma) |
| --- | --- | --- | --- | --- | --- | --- | --- | --- | --- | --- |
| CC(=O)C1CC(C)CCC1C(C)C (stereo not given) | 104% | 101% | 81.1% | 91.1% | 107% | 55.4% | 98.9% | 85.3% | 86.6% | 123% |
| COC(=O)Nc1nc2ccc(C(=O)c3ccc(N(C)C4COC4)cc3)cc2[nH]1 | 12.4% | 0.909% (active) | 16.4% | 26.9% | 17.2% | 24.2% | 3.76% (active) | 34.3% | 20.4% | 56.9% |
| COc1cc(Nc2ncc(F)c(Nc3ccc4c(n3)NC(=O)C(C)(C)O4)n2)cc(OC)c1OC | 53.3% | 12.3% | -7.82% (active) | 64.6% | 48.5% | 51.9% | 71.8% | 58% | 9.51% (active) | 67.1% |
| C=CCCCC(=O)CCC(=O)OCC1O[C@@H](O[C@@H]2C(O)[C@@H](OC(C)=O)C(C)O[C@H]2O[C@H](CC=C)CCCCC)C(O)[C@@H](OC(=O)/C(C)=C/C)[C@@H]1OC(=O)/C=C/c1ccccc1 (stereo not given in full) | 20.6% | 0.411% (active) | 30.1% | 45.7% | 11% | 31.3% | -71.5% (active) | 20.1% | -52.9% (active) | 33% |
| COc1ccc(COc2cc3oc(=O)c4cc(C(C)O)ccc4c3cc2OC)cc1 (stereo not given) | 36.6% | 30.1% | 13.7% | 31.9% | 46.5% | 53% | 56.3% | 50.4% | 76.3% | 56.3% |
| COc1cc2ncnc(Nc3cccc(Cl)c3F)c2cc1OC(=O)N1CCN(C)C[C@H]1C | 75.1% | 53.9% | 71% | 83.4% | 75.8% | 64.4% | 81.3% | 77.3% | 79.6% | 87.3% |
| COc1cnc2c(c1)C(=O)c1c-2n(CCCN2CCOCC2)c(=O)c2cc(Cl)ccc12 | 43.9% | 8.04% (active) | 45.9% | 28.6% | 8.25% (active) | 32% | -9.63% (active) | 4.37% (active) | -36.6% (active) | 66.4% |
| CC[C@H](CO)Nc1nc(NCc2ccccc2)c2ncn(C(C)C)c2n1 | 53.4% | 54% | 57.4% | 67.9% | 62.5% | 70.8% | 66.5% | 46.8% | 51.1% | 55.5% |
| C=C1CC[C@@H]2[C@](C)(COC(C)=O)[C@H](OC(C)=O)CC[C@@]2(C)[C@@H]1C/C=C1/C(=O)OC[C@H]1OC(C)=O | -23% (active) | -39.4% (active) | 44.9% | 83% | 54% | 88.5% | 56.2% | 29.7% | -74.4% (active) | 37.8% |
| Cc1c(CN2CCN(C(=O)[C@H](C)O)CC2)sc2c(N3CCOCC3)nc(-c3cnc(N)nc3)nc12 | 2.93% (active) | -13% (active) | -47.4% (active) | 3.17% (active) | 6.95% (active) | 8.68% (active) | -36.3% (active) | -62.6% (active) | 0.99% (active) | -30% (active) |
| O=C(CNc1nnc(-c2ccc(Cl)cc2)o1)Nc1ccc(-c2nc3ccccc3s2)cc1 | 89.6% | 95.7% | 85.8% | 90.6% | 81.6% | 88.6% | 92.1% | 86.1% | -43.1% (active) | 117% |
| CC/C(=C(/c1ccc(Cl)cc1)c1ccc(OCCN2CCCCC2)cc1)c1ccc(Cl)cc1 | 57.1% | 23% | 85.7% | 85.7% | 62.3% | 63.7% | 86.9% | 97% | 82.2% | 98.5% |
| CCN(CC)Cc1cc(Nc2cc(C(F)(F)F)c(C#N)c3nc4ccccc4n23)ccc1O | 6.22% (active) | 5.33% (active) | 13.5% | 18.5% | 8.94% (active) | 6.16% (active) | -36.4% (active) | 9.53% (active) | 12.2% | 29.6% |
| CN1CCN(CCCOc2cccc3nc(Nc4ccc(Cl)c(C(F)(F)F)c4)ccc23)CC1 | -49.6% (active) | -58.9% (active) | -3.73% (active) | 20.8% | -22.7% (active) | 14.6% | 41.5% | -29% (active) | -95% (active) | -45.2% (active) |
| Cc1ccsc1C(NC(=O)c1ccccc1)c1cc(Cl)c2cccnc2c1O (stereo not given) | 13.4% | 29.2% | 30% | 15.3% | 6.52% (active) | 18.3% | 4.33% (active) | -22.3% (active) | 8.58% (active) | 45.4% |
| FC(F)(F)c1ccc(CNc2ccc(Cc3c[nH]c4ncc(Cl)cc34)cn2)cn1 | 19.9% | 2.92% (active) | 9.21% (active) | 37% | 18.2% | 18.3% | -59.8% (active) | 6.74% (active) | 15.2% | 17.8% |
| Cn1ccnc1C(=O)/C=C/c1ccc(CC(=O)Nc2ccc(C(F)(F)F)cc2)cc1 | -18.7% (active) | -2.78% (active) | 0.358% (active) | 4.97% (active) | -20% (active) | 13.8% | 56.9% | 27.9% | -49.4% (active) | 77.8% |
| CO[C@H](C(=O)N[C@@H](CCCCNC(=O)OCc1ccccc1)C(=O)OC(C)(C)C)[C@@H]1Cc2cc3cc(OC4CC(OC5CC(O)C(O)C(C)O5)C(O)C(C)O4)c(C)c(O)c3c(O)c2C(=O)[C@H]1OC1CC(OC2CC(OC3CC(C)(O)C(O)C(C)O3)C(O)C(C)O2)C(O)C(C)O1 (stereo not given in full) | 26.6% | 2.05% (active) | -94.3% (active) | -51.6% (active) | -82.3% (active) | 3.14% (active) | -97.7% (active) | -62.7% (active) | -62.8% (active) | -55.7% (active) |
| Cc1cc2c(-c3nc4ccccn4c3NC34CC5CC(CC(C5)C3)C4)c(O)c(O)cc2c(O)c1-c1c(C)cc2c(-c3nc4ccccn4c3NC34CC5CC(CC(C5)C3)C4)c(O)c(O)cc2c1O | 20% | 14.1% | 19.6% | 17.1% | 6.36% (active) | 14.7% | -57.7% (active) | 0.552% (active) | 3.37% (active) | 17.3% |
| c1cc(OCCN2CCCCC2)cc(-c2n[nH]c3ccc(-c4ncn[nH]4)cc23)c1 | 79.7% | 21% | 46.1% | 86.2% | 84% | 86.9% | 43.4% | 31.9% | 30.8% | 46.5% |
| COC(=O)[C@@H](OC)[C@@H]1Cc2cc3cc(OC4CC(OC5CC(O)C(O)C(C)O5)C(O)C(C)O4)c(C)c(O)c3c(O)c2C(=O)[C@H]1OC1CC(OC2CC(OC3CC(C)(O)C(O)C(C)O3)C(O)C(C)O2)C(O)C(C)O1 (stereo not given in full) | 7.16% (active) | 3.61% (active) | -79.3% (active) | 4.99% (active) | 2.62% (active) | -23.3% (active) | -69.5% (active) | -58.5% (active) | -24% (active) | -38% (active) |
| COc1ccc2nc3cc(Cl)ccc3c(Nc3ccc(N(C)C)cc3)c2c1 | 91.1% | 72.1% | 111% | 101% | 93.5% | 85.4% | 100% | 98.1% | 88.8% | 112% |
| O=C(Cc1ccc(/C=C/C(=O)c2ncc[nH]2)cc1)Nc1ccc(S(F)(F)(F)(F)F)cc1 | 34.2% | -25.7% (active) | 72.8% | 75.9% | 37% | 58.9% | 98.4% | 86.7% | -59% (active) | 100% |
